Molecules are shown by their SMILES. Calls of active or inactive are those of the source.

Assay [1] deals with PRMT1 (protein arginine N-methyltransferase 1). Put plainly: PRMT1 binders on small-molecule microarrays, primary screen, biochemical, small-molecule microarray, 635 nm fluorescence (AID 1088).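 Also: binding of Prmt1 protein to compounds spotted on small-molecule microarray slides.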 To be noted: small-molecule microarray binding, higher = more signal.
A short description of assay [2]: yeast growth modulation, basal conditions, primary screen, YJM789 clinical isolate, OD600, 24 h (AID 1089).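 Also: growth of clinical yeast isolate S. cerevisiae YJM 789 seeded 1000 cells per well; test concentration not given here.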 To be noted: S. cerevisiae YJM789 growth, higher = more signal, called active from +8 up or from −8 down.
A short description of assay [3]: fission yeast growth modulation, primary screen, strain 972, OD600, 24 h, no modulator (AID 1090).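 Also: basal condition with compound alone and no growth modifier present; test concentration not given here.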 To be noted: S. pombe 972 growth, higher = more signal, called active from +8 up or from −8 down.
Assay [4] can be described thus: S. cerevisiae growth modulation with rapamycin, primary screen, strain BY4716, OD600, 96 h (AID 1091). Also: test concentration not given here. To be noted: higher = more signal, called active from +8 up or from −8 down.
Assay [5] has as its target Torsin-1A-interacting protein 2 (Homo sapiens) (UniProt Q8NFQ8). Kind of assay: LULL1 binders on small-molecule microarray, primary screen, cell lysate, human LULL1 lysate, 635/667 nm fluorescence (AID 1092).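 Also: probe is lysate of COS7 cells overexpressing human LULL1; score merges per-feature 667 nm fluorescence with signal-to-noise.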 Particulars: hLULL1 lysate binding, 635 nm fluorescence, higher = more signal.
A short description of assay [6]: E. coli growth modulation, two-sided OD650, primary screen, E. coli filamentation project, strain DRC41, 24 h (AID 1093).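 Also: MC1000 strain lacking acrAB efflux and sulA so SOS filamentation is blocked; test concentration not given here.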 Particulars: OD650, 24 h, higher = more signal, called active from +8 up or from −8 down.
Assay [7] is described as follows: small-molecule microarray binders of probe aLefty2, primary screen, biochemical, biotinylated probe, 635/667 nm fluorescence (AID 1094).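 Also: score merges spot fluorescence near 667 nm with spot signal-to-noise ratio.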 To be noted: higher = more signal.
Assay [8] deals with Noggin (protein binding on small-molecule microarray). Kind of assay: Noggin binders on small-molecule microarray, primary screen, biochemical, 635/667 nm fluorescence (AID 1095).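 Also: score merges 667 nm feature fluorescence with signal to noise over triplicate slides.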 Particulars: 635 nm fluorescence, higher = more signal.
Assay [9] addresses Neurogenic locus notch homolog protein 3 (Homo sapiens) (UniProt Q9UM47). Put plainly: NOTCH3 binders on small-molecule microarray, primary screen, biochemical, 635/667 nm fluorescence (AID 1096). Particulars: NOTCH3 binding, 635 nm fluorescence, higher = more signal.
A short description of assay [10]: small-molecule microarray binders of probe aEGFR, primary screen, biochemical, biotinylated probe, 635/667 nm fluorescence (AID 1097).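 Also: probe is a biotinylated anti-EGFR antibody binding compounds printed on slides; score combines fluorescence near 667 nm and signal to noise of each spot.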 To be noted: higher = more signal.
Assay [11] has as its system Plasmodium falciparum Sir2 (PF13_0152, Sir2A). Kind of assay: pfSir2 binders on small-molecule microarrays, primary screen, biochemical, small-molecule microarray, 635 nm fluorescence (AID 1098).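 Also: score merges spot fluorescence intensity with its signal-to-noise ratio.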 To be noted: small-molecule microarray binding, fluorescence 635 nm; higher = more signal.
A short description of assay [12]: small-molecule microarray binders of probe aDKK1, primary screen, biochemical, biotinylated probe, 635/667 nm fluorescence (AID 1099).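 Also: score merges 667nm spot fluorescence with signal to noise across triplicate slides; reference of the scale not given here.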 To be noted: higher = more signal.
Assay [13] can be described thus: small-molecule microarray binders of probe aCHRDL2, primary screen, biochemical, biotinylated probe, 635/667 nm fluorescence (AID 1100). Particulars: higher = more signal.
Assay [14] is described as follows: splicing luciferase reporter signal modulators, primary screen, spliceosome inhibition project, cell-based, HEK293, splice +/- reporter (AID 1101).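 Also: HEK293 cells carrying a splicing-competent luciferase reporter gene; test concentration not given here.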 Particulars: luminescence, 24 h, higher = more signal, called active from +8 up or from −8 down. Background: A reporter such as luciferase makes a cellular process visible.
Assay [15] concerns the target Fibroblast growth factor 10 (Homo sapiens) (UniProt O15520). Put plainly: FGF10 binders on small-molecule microarrays, primary screen, biochemical, small-molecule microarray, 635 nm fluorescence (AID 1102). To be noted: FGF10 binding, fluorescence 635 nm, higher = more signal.
The subject of assay [16] is glycogen synthase kinase-3 (GSK3A per assay name; protocol says GSK3B). Kind of assay: GSK3 binders on small-molecule microarrays, primary screen, biochemical, small-molecule microarray, 635 nm fluorescence, GSK3A (AID 1103). Also: the record names both GSK3A and GSK3B. Particulars: small-molecule microarray binding, fluorescence 635 nm; higher = more signal.
Assay [17] deals with Epidermal growth factor receptor (Homo sapiens) (UniProt P00533). Put plainly: EGFR binders on small-molecule microarrays, primary screen, biochemical, small-molecule microarray, 635 nm fluorescence (AID 1104).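 Also: score merges 667 nm emission intensity with spot signal to noise over triplicate slides.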 Particulars: EGFR binding, higher = more signal.
Sequence of Epidermal growth factor receptor (Homo sapiens) (P00533 whole entry, looked up): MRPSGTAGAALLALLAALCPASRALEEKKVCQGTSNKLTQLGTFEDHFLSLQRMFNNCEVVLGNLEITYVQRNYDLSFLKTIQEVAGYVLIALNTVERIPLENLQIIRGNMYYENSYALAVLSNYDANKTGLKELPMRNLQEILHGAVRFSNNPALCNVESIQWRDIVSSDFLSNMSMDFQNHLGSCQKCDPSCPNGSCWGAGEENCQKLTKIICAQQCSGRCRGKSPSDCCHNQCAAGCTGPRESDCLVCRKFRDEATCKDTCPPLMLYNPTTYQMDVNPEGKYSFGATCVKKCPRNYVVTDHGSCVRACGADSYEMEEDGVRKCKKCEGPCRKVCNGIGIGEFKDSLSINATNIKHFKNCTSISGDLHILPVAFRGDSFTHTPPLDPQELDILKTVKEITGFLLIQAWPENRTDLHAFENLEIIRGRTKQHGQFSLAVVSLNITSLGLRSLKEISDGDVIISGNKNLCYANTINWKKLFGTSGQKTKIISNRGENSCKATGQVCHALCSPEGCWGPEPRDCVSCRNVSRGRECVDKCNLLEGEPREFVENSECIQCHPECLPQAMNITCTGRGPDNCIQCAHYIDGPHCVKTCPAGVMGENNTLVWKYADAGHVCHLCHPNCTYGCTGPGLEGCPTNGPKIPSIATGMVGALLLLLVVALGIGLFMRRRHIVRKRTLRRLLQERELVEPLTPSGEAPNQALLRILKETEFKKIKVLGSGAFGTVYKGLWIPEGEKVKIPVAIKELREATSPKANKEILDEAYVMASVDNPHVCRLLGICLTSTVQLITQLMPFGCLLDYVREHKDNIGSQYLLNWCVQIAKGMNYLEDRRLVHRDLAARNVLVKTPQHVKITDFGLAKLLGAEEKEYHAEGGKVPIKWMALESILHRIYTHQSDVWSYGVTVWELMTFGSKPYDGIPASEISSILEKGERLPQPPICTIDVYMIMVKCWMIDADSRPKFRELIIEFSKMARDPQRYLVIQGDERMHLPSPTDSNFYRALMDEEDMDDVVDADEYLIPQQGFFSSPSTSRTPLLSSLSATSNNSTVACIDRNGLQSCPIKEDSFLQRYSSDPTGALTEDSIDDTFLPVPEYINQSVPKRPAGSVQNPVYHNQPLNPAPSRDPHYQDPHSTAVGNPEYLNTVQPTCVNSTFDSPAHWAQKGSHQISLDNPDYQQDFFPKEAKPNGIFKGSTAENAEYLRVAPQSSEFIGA
Assay [18] addresses Follistatin-related protein 3 (Homo sapiens) (UniProt O95633). Put plainly: FSTL3 binders on small-molecule microarrays, primary screen, biochemical, small-molecule microarray, 635 nm fluorescence (AID 1105).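 Also: score merges emission near 667 nm and signal to noise per printed spot across three slides.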 Particulars: FSTL3 binding, higher = more signal.
Assay [19] deals with Dickkopf-related protein 1 (Homo sapiens) (UniProt O94907). Put plainly: DKK1 binders on small-molecule microarrays, primary screen, biochemical, small-molecule microarray, 635 nm fluorescence scan (AID 1106).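 Also: score merges emission near 667 nm with signal to noise over three replicate slides.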 Particulars: DKK1 binding, higher = more signal.
Sequence of Dickkopf-related protein 1 (Homo sapiens) (O94907 whole entry, looked up): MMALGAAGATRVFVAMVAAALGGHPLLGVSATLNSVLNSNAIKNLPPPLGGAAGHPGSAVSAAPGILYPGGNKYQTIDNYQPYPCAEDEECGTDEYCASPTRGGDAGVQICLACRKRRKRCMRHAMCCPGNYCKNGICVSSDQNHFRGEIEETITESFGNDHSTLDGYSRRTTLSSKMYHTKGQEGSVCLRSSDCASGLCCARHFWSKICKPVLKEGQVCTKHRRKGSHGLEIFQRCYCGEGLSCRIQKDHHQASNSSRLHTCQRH
Assay [20] has as its system Inhibin beta A chain (activin A). Kind of assay: INHBA (activin A) binders on microarrays, primary screen, biochemical, small-molecule microarray, 635 nm fluorescence scan (AID 1107).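 Also: mouse activin A protein probed at 4.33 µg/mL on printed slides; score merges bound-protein fluorescence near 667 nm with spot signal-to-noise.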 To be noted: small-molecule microarray binding, higher = more signal.

Sequence of Neurogenic locus notch homolog protein 3 (Homo sapiens) (Q9UM47 whole entry, looked up): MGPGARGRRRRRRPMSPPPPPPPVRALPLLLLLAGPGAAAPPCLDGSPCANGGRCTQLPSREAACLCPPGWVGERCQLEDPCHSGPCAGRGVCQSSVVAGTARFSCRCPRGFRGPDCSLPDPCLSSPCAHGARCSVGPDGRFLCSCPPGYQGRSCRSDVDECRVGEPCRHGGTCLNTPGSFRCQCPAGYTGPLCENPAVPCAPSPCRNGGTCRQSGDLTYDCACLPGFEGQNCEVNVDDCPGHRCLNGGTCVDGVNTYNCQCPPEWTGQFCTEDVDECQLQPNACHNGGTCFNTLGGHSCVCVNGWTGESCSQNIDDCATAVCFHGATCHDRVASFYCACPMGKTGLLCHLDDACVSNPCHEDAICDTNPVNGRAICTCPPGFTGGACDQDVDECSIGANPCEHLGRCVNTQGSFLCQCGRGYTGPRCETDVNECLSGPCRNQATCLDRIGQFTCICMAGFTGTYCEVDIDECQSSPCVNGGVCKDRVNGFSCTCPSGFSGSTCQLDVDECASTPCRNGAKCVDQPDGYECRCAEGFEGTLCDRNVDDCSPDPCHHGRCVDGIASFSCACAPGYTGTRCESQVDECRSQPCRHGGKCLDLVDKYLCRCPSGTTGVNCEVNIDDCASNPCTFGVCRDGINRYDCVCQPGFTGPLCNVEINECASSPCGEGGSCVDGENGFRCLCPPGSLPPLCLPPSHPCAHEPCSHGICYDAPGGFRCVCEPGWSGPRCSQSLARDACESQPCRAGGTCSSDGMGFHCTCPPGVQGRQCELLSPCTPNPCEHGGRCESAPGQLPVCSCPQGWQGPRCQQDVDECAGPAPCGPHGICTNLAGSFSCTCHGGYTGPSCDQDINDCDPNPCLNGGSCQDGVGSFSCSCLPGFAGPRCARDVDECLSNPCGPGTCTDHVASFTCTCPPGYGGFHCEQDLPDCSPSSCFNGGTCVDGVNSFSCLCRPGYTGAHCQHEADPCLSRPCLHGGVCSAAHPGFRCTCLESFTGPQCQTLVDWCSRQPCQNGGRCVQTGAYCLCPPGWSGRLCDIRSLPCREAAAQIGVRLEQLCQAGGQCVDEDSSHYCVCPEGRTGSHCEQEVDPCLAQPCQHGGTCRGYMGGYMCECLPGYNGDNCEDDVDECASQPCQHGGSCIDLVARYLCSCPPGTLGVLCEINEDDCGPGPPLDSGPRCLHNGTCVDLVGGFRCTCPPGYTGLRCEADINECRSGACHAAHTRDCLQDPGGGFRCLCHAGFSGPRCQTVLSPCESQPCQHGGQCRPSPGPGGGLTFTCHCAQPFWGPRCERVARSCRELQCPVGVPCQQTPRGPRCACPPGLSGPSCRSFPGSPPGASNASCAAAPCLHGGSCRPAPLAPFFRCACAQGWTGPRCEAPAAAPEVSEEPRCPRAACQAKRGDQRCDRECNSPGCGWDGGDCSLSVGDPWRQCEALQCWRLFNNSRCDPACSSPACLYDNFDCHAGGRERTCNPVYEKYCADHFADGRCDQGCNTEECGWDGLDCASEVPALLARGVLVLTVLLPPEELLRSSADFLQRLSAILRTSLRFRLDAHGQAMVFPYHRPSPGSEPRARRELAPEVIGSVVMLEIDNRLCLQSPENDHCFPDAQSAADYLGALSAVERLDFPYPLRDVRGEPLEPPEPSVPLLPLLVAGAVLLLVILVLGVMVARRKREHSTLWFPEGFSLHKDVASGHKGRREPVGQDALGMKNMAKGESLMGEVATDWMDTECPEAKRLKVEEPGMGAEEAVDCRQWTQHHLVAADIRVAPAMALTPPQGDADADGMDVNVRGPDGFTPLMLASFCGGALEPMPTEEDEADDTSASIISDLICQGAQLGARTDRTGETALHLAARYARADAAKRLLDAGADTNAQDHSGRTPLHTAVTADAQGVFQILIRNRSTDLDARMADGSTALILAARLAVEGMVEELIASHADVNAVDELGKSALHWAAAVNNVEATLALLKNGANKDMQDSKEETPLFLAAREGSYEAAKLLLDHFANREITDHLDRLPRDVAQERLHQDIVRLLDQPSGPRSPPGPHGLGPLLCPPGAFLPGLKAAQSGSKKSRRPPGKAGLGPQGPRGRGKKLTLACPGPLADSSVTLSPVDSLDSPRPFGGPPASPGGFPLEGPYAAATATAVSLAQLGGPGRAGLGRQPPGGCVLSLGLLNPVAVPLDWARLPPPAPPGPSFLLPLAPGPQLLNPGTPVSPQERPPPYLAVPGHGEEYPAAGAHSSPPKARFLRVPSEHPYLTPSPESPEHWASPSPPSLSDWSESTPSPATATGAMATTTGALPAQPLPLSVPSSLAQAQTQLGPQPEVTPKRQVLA
Sequence of Torsin-1A-interacting protein 2 (Homo sapiens) (Q8NFQ8 whole entry, looked up): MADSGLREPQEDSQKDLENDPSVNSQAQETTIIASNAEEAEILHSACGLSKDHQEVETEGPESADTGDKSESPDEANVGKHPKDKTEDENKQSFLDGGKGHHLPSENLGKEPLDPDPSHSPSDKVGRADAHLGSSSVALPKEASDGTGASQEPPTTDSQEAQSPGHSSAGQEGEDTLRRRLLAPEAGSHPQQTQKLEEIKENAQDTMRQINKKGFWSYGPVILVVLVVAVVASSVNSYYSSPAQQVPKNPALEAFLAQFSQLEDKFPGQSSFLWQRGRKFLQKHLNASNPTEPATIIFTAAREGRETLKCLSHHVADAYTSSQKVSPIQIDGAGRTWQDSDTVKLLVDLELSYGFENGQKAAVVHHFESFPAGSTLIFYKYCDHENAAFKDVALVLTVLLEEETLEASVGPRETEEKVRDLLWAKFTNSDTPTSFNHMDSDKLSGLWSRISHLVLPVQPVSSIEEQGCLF
Sequence of Fibroblast growth factor 10 (Homo sapiens) (O15520 whole entry, looked up): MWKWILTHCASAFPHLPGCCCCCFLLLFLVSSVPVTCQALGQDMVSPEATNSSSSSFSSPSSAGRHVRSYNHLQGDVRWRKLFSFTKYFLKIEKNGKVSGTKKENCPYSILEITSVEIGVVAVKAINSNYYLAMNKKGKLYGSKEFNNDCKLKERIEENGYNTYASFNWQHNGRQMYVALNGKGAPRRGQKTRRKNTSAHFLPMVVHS
Sequence of Follistatin-related protein 3 (Homo sapiens) (O95633 whole entry, looked up): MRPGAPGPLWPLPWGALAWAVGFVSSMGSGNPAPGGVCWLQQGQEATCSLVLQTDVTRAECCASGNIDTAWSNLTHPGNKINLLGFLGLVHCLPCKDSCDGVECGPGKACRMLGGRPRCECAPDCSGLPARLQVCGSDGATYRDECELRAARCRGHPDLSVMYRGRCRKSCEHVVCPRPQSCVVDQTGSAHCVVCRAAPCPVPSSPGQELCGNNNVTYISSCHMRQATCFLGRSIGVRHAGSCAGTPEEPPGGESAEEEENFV

For the molecule `NCCCCCCNC(=O)[C@H]1C[C@H]2C(=O)N[C@@H](Cc3ccccc3)C(=O)N2[C@H]1c1ccc(O)cc1`, the composite z-score in assay [1] was 1.11; in assay [5], 2.45; in assay [7], -0.0824; in assay [8], 1.07; in assay [9], 0.272; in [10], -0.0685. Besides, the composite z-score in assay [11] is 1.3; in assay [12] it was 0.21; in assay [13], 0.456; in assay [15], -0.0657; in assay [16] it was 0.481; in assay [17] it was 0.92. Also, the composite z-score in assay [18] is 0.533; in [19] it was 0.232; in [20], 1.1. The z-score in assay [2] is -1.8 (inactive); in [3] it was -0.599 (inactive); in assay [4] it was -1.24 (inactive); in [6], 0.933 (inactive); in [14], -1.23 (inactive).

Turning to `COc1ccc(C(O)C2C=CC3C(=O)N(C)C(=O)C3N2N2CCCCC2)cc1` (stereo not given), the composite z-score in [1] came to 0.973; in assay [5] it was 2.83; in assay [7] it was 0.311; in assay [8], 0.158; in assay [9], 0.871; in assay [10] it was 0.0961. Besides, the composite z-score in assay [11] turned out to be 1.23; in assay [12], 0.297; in assay [13], 0.378; in assay [15], 0.632; in [16], 1.09; in assay [17], 0.579. Further, the composite z-score in assay [18] was 0.306; in [19] it was 0.224; in assay [20], 1.31. The z-score was -0.186 (inactive) in assay [2]; -0.275 (inactive) in assay [3]; -0.0667 (inactive) in assay [4]; -0.454 (inactive) in assay [6]; 1.33 (inactive) in assay [14].

Turning to `[N-]=[N+]=Nc1ccccc1[C@H]1OC(c2ccc(OCCCO)cc2)=N[C@@]1(CCS(=O)(=O)c1ccccc1)C(=O)N1CCCCC1`, the composite z-score amounted to 1.51 in assay [1]; 3.16 in assay [5]; 0.428 in assay [7]; 0.0467 in assay [8]; 1.12 in assay [9]; 0.176 in assay [10]. The composite z-score worked out at 1.37 in assay [11]; 1.27 in [12]; 1.27 in assay [13]; 0.354 in assay [15]; 0.797 in [16]; 0.0374 in assay [17]. Also, the composite z-score in assay [18] is 0.801; in [19], -0.44; in assay [20], 1.38. Besides, the z-score in [2] is -0.347 (inactive); in assay [3], 0.189 (inactive); in assay [4], 2.73 (inactive); in assay [6], -0.413 (inactive); in assay [14], -1.21 (inactive).

As for `C=CC1c2cc(O)c(OC)cc2CCN1Cc1sc2ccccc2c1Cl` (stereo not given), the composite z-score in assay [1] amounted to 0.756; in assay [5], 2.49; in assay [7], 0.233; in assay [8], 0.123; in assay [9] it was 0.968; in assay [10] it was 0.0673. The composite z-score is 1.29 in assay [11]; 0.284 in [12]; 1.25 in assay [13]; 0.504 in assay [15]; 0.112 in [16]; -0.163 in assay [17]. Moreover, the composite z-score worked out at 0.847 in [18], 0.153 in assay [19] and 1.55 in [20]. Moreover, the z-score in assay [2] was -1.62 (inactive); in assay [3], -19.2 (active); in assay [4], -0.399 (inactive); in [6], -0.368 (inactive); in [14], -1.4 (inactive).

`NC(=O)NCC#Cc1ccc2c(c1)[C@]1(C(=O)N2)[C@H](C(=O)O)[C@H]2C(=O)O[C@H](c3ccccc3)[C@H](c3ccccc3)N2[C@@H]1c1ccccc1OCCO`: the composite z-score in [1] turned out to be 1.43; in assay [5], 1.43; in assay [7] it was 0.857; in [8] it was 1.01; in assay [9], 1.11; in assay [10], 0.0223. For the same molecule, the composite z-score in assay [11] came to 1.37; in assay [12] it was 0.689; in assay [13], 0.677; in assay [15], 0.991; in assay [16] it was 0.558; in assay [17] it was 0.363. Also, the composite z-score in assay [18] worked out at 1.01; in assay [19], 0.351; in [20], 1.4. The z-score in assay [2] is -1.39 (inactive); in [3] it was -1.19 (inactive); in [4] it was -0.675 (inactive); in assay [6] it was 3.22 (inactive); in assay [14], -1.14 (inactive).

Source of the values: PubChem BioAssay.
